We go through seven compounds from ChEMBL document CHEMBL1961873, “Compounds: GSK PKIS; Assays: Nanosyn kinase panel” (2012).

Test [1] has as its system Proto-oncogene tyrosine-protein kinase receptor Ret (Homo sapiens), P07949 [Y791F]. The note with it: at 1 µM.
In test [2] the target is Macrophage-stimulating protein receptor (Homo sapiens) (UniProt Q04912). The note with it: at 0.1 µM.
For test [3] the target is unchanged. Particulars: at 1 µM.
The target of test [4] is Proto-oncogene tyrosine-protein kinase ROS (Homo sapiens) (UniProt P08922). Particulars: at 0.1 µM.
Test [5] shares this target. Particulars: at 1 µM.
Test [6] deals with Proto-oncogene tyrosine-protein kinase Src (Homo sapiens) (UniProt P12931). The note with it: at 0.1 µM.
Sequence of Proto-oncogene tyrosine-protein kinase Src (Homo sapiens) (P12931 2-536 limits assumed): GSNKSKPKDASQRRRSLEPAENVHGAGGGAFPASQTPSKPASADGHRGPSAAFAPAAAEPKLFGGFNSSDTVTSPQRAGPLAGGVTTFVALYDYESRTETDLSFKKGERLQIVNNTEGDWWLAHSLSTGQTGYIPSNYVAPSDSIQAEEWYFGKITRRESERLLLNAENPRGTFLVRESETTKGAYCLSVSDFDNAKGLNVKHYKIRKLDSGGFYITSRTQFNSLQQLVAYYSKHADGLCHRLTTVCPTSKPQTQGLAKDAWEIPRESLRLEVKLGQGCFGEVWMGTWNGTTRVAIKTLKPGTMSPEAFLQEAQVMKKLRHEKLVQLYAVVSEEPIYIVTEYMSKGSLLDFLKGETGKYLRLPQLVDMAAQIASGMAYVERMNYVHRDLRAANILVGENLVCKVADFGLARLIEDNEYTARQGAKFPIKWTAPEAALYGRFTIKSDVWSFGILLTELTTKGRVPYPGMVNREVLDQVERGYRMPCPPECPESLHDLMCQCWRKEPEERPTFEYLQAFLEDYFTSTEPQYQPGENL
The target is the same in test [7]. Particulars: at 1 µM.
Test [8] concerns the target Tyrosine-protein kinase Srms (Homo sapiens) (UniProt Q9H3Y6). The note with it: at 0.1 µM.
Test [9] shares this target. The note with it: at 1 µM.
Test [10] has as its target Tyrosine-protein kinase SYK (Homo sapiens) (UniProt P43405). The note with it: at 0.1 µM.
For test [11] the target is unchanged. The note with it: at 1 µM.
Test [12] addresses T1, Tyrosine-protein kinase Tec (Homo sapiens) (UniProt P42680).
T1 sequence (whole entry): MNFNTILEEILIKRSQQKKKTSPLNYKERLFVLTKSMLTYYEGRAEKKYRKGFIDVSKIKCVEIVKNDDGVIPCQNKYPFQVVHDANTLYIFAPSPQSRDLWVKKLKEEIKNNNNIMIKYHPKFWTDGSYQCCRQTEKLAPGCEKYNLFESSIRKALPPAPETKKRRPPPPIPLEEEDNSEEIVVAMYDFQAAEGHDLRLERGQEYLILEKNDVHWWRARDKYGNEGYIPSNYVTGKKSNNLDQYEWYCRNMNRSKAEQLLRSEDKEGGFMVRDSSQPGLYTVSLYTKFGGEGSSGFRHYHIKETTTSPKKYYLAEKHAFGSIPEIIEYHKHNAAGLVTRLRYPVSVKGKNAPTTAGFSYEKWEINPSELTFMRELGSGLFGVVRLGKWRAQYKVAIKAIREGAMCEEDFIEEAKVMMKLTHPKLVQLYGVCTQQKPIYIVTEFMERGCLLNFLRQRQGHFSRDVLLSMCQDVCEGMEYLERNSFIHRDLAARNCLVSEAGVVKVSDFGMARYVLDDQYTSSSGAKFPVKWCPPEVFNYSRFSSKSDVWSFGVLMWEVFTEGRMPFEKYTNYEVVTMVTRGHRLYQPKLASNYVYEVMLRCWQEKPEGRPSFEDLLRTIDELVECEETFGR
The note with it: at 0.1 µM.

The target of test [13] is T1, Tyrosine-protein kinase Tec (Homo sapiens). The note with it: at 1 µM.
In test [14] the target is Angiopoietin-1 receptor (Homo sapiens) (UniProt Q02763). The note with it: at 0.1 µM.
Sequence of Angiopoietin-1 receptor (Homo sapiens) (Q02763 whole entry): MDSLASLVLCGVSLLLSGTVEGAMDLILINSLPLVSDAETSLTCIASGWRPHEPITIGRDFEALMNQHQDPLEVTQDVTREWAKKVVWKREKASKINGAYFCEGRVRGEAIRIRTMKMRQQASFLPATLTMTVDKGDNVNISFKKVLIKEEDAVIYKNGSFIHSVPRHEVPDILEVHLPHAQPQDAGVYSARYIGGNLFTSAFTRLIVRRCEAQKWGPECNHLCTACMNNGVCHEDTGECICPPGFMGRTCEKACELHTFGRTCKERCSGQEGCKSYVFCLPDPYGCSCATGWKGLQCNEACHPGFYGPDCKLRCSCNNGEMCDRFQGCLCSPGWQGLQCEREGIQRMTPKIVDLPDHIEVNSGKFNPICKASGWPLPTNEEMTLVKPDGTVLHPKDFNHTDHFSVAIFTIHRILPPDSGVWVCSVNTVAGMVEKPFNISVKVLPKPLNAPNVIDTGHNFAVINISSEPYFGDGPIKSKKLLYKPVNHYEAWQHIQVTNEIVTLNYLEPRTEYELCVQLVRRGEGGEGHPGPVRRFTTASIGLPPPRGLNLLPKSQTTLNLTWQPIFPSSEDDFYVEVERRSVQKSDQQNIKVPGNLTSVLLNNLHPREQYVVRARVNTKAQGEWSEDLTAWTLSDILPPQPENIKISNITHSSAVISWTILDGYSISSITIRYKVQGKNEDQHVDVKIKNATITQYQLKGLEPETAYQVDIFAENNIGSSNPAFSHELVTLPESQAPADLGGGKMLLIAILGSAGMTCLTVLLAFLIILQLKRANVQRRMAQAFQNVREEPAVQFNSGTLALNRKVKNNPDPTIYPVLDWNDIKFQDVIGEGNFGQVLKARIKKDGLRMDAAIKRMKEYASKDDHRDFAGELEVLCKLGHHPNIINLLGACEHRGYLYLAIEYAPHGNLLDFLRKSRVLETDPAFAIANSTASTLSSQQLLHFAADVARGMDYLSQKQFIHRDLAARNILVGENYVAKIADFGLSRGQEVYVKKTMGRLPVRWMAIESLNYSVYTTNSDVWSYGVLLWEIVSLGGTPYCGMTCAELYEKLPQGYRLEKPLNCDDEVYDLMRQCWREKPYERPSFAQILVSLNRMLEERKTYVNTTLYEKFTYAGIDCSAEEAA
Test [15] shares this target. The note with it: at 1 µM.
The target in test [16] is T2, Non-receptor tyrosine-protein kinase TNK1 (Homo sapiens) (UniProt Q13470).
T2 sequence (whole entry): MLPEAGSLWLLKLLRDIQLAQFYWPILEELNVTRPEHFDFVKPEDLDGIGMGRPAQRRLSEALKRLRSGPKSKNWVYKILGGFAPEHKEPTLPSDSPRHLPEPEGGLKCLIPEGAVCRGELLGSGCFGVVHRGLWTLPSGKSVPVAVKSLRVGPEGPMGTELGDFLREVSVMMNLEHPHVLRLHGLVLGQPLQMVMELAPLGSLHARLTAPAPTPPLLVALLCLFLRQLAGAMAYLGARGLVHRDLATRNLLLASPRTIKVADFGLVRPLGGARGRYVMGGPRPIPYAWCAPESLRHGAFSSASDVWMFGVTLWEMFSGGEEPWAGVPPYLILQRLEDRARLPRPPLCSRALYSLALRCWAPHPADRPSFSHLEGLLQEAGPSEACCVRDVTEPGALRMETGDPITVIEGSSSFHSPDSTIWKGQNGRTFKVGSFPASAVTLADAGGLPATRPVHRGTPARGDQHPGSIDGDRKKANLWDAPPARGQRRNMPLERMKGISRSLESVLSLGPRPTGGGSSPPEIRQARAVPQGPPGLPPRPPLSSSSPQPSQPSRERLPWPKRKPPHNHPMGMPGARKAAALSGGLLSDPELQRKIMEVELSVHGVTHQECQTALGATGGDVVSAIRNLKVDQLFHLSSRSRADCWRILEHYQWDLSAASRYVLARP
Particulars: at 0.1 µM.

For test [17], the target named is T2, Non-receptor tyrosine-protein kinase TNK1 (Homo sapiens). Particulars: at 1 µM.
The target in test [18] is Activated CDC42 kinase 1 (Homo sapiens) (UniProt Q07912). The note with it: at 0.1 µM.
Sequence of Activated CDC42 kinase 1 (Homo sapiens) (Q07912 whole entry, looked up): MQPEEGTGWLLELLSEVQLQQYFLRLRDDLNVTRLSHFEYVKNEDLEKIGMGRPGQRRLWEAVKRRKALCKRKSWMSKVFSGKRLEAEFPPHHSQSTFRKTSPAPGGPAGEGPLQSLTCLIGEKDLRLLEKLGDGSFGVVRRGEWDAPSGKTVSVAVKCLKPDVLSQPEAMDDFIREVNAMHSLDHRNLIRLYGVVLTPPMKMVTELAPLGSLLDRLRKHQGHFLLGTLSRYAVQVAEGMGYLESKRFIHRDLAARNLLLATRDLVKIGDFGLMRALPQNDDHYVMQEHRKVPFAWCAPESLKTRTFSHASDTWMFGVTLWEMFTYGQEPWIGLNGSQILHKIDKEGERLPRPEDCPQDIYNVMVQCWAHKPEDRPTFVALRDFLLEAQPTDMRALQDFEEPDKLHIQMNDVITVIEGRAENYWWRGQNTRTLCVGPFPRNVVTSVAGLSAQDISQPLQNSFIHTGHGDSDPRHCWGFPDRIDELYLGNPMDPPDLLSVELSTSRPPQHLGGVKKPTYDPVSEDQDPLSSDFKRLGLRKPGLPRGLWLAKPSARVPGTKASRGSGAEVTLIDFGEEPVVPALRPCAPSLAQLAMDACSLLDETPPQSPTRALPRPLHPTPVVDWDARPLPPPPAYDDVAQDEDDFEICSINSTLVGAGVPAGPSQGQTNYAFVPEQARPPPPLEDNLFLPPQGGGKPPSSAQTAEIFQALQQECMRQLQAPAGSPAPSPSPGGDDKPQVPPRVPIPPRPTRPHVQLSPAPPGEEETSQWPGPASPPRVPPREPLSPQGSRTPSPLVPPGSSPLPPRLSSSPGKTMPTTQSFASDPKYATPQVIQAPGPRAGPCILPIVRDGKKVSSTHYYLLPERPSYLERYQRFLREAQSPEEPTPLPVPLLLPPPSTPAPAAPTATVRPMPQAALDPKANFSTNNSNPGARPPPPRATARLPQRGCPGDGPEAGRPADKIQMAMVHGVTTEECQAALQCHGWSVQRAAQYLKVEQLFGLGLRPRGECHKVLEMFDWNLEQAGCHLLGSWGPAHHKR
Test [19] has the same target. The note with it: at 1 µM.
For test [20], the target named is High affinity nerve growth factor receptor (Homo sapiens) (UniProt P04629). Particulars: at 0.1 µM.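 Also: each value is a mean of replicate percent inhibition readings against TRKA kinase.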
Sequence of High affinity nerve growth factor receptor (Homo sapiens) (P04629 33-796 limits assumed): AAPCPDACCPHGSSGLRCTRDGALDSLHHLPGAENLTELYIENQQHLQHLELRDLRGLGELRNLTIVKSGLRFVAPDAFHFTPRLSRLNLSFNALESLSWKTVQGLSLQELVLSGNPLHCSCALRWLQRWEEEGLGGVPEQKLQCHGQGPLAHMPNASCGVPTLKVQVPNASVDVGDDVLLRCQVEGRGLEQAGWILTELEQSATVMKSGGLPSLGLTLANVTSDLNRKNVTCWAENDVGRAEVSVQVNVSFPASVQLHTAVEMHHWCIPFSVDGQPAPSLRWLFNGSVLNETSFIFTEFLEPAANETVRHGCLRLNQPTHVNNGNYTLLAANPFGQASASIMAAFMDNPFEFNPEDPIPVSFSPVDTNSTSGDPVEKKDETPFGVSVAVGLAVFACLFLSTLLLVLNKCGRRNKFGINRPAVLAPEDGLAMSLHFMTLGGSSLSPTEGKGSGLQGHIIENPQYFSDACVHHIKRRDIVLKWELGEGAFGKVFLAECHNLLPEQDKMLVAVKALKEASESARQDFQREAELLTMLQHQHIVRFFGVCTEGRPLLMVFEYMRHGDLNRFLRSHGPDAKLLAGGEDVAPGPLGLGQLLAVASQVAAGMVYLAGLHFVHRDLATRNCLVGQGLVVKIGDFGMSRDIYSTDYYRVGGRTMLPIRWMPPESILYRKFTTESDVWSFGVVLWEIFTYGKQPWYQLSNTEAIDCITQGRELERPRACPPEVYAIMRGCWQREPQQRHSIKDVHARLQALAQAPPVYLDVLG

Sequence of Macrophage-stimulating protein receptor (Homo sapiens) (Q04912 25-304 limits assumed): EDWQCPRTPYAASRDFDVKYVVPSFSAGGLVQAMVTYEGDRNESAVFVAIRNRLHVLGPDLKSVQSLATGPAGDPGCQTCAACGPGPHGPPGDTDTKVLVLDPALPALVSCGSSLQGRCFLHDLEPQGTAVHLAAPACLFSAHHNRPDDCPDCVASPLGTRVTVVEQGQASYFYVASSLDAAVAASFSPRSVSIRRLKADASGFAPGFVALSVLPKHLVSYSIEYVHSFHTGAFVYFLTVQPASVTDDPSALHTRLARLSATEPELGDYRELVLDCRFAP
Sequence of Macrophage-stimulating protein receptor (Homo sapiens) (Q04912 310-1400 limits assumed): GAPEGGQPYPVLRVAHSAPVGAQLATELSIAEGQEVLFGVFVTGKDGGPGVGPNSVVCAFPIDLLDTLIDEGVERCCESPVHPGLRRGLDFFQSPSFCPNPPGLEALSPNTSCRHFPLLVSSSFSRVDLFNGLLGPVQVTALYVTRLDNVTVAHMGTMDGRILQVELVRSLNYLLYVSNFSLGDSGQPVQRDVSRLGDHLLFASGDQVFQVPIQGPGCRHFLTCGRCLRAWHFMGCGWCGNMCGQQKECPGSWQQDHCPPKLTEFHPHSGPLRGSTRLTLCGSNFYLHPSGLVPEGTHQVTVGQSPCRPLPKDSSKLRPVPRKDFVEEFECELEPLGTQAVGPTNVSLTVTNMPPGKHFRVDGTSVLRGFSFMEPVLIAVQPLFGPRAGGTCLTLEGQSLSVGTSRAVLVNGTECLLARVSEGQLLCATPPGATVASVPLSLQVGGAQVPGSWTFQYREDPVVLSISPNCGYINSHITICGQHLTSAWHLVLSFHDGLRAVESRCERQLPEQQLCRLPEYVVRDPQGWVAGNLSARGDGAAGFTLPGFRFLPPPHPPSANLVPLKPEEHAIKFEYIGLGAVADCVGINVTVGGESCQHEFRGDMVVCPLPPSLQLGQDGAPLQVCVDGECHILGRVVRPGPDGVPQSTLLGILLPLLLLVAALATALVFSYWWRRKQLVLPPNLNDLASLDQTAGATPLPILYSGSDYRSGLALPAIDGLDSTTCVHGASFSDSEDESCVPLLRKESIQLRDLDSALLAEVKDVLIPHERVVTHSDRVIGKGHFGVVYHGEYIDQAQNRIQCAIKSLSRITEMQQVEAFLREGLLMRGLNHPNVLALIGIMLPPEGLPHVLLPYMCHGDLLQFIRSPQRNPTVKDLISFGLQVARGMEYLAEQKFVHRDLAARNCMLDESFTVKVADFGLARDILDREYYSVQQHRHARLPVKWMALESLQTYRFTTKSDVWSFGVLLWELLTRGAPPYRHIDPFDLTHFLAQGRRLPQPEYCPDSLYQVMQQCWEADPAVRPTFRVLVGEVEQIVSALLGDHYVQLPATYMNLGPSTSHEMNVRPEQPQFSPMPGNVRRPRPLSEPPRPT

On to `NC(=O)Cc1ccccc1Oc1nccc(-c2c(-c3ccc(F)cc3)ncn2C2CCNCC2)n1`, for which the inhibition is 4.66% in test [1]; -4.83% in test [2]; 4.24% in test [3]; 6.52% in [4]; 7.32% in [5]; 1.88% in test [6]. In addition, the inhibition in [7] is 5.52%; in [8], -1.62%; in test [9], -0.3%; in test [10] it was -2.13%; in test [11] it was -0.38%; in test [12] it was 4.14%. Besides, the inhibition is 4.45% in test [13]; 3.62% in test [14]; 4.3% in [15]; -0.61% in [16]; -3.16% in [17]; 1.43% in test [18]. In addition, the inhibition in test [19] is 2.74%; in [20], -0.18%.
Consider `c1ccc(Oc2ccc(Nc3ncc(-c4ccccc4)o3)cc2)cc1`, for which the inhibition in test [1] is 6.74%; in [2], 4.82%; in [3], 2.2%; in test [4] it was 4.48%; in [5], 5.71%; in [6] it was -4.51%. For the same compound, the inhibition in [7] is 3.93%; in test [8], 0.57%; in [9] it was 1.29%; in [10] it was -7.24%; in test [11], 2.28%; in [12] it was 2.6%. Also, the inhibition in test [13] is 2.98%; in [14] it was 0.12%; in test [15] it was 1.44%; in test [16] it was 0.99%; in test [17] it was 3.43%; in [18], 0.99%. The inhibition was determined as 2.91% in [19] and 1.43% in test [20].
On to `COc1cc(Nc2ncc3c(C)nc(-c4cccc(Oc5ccccc5)c4)n3n2)cc(OC)c1OC`, for which the inhibition in test [1] was 12.9%; in test [2] it was 2.03%; in test [3], 2.13%; in [4], 13.1%; in [5] it was 14.7%; in test [6], -4.09%. The inhibition in [7] is 21.7%; in [8] it was 0.72%; in [9], -0.11%; in [10] it was 0.87%; in test [11], 0.13%; in test [12], 2.22%. The inhibition in [13] was 5.31%; in test [14], 1.33%; in test [15], 3.09%; in test [16] it was 4.56%; in test [17], 23.8%; in test [18], 0.46%. Further, the inhibition in test [19] worked out at 1.9%; in test [20], 2.69%.
As for `C/C(Nc1ccc(S(N)(=O)=O)cc1)=C1/C(=O)Nc2ccccc21`, the inhibition in test [1] is 40.3%; in test [2], 5.82%; in [3], 4%; in test [4] it was 3.08%; in test [5] it was 8.7%; in [6], -2.31%. The inhibition is 0.81% in test [7]; 1.16% in test [8]; 4.16% in test [9]; -1.12% in [10]; 0.6% in test [11]; -1.54% in test [12]. Also, the inhibition in test [13] was -2.14%; in test [14], 0.44%; in test [15], 2.44%; in test [16] it was -3.91%; in test [17], 9.56%; in [18], -1.14%. Besides, the inhibition amounted to 0.65% in test [19] and 4.48% in test [20].
With `CN(C)CCOc1ccc(-c2cc(-c3ccc4c(c3)CCC4=NO)c(-c3ccncc3)o2)cc1`, the inhibition in test [1] is 9.08%; in test [2], -0.03%; in test [3] it was 22.4%; in test [4], -1.28%; in test [5], 0.64%; in [6] it was 1.1%. The inhibition is 2.61% in test [7]; 3% in test [8]; 3.76% in [9]; 0.85% in test [10]; 0.74% in test [11]; 0.39% in test [12]. The inhibition was 1.01% in [13]; 0.77% in [14]; 11.6% in [15]; 2.33% in test [16]; 20.8% in test [17]; -1.03% in [18]. Moreover, the inhibition in test [19] was 0.17%; in [20], -1.52%.
For the compound `O=C(Nc1n[nH]c2cc(-c3cc(F)ccc3F)ccc12)C1CC1`, the inhibition in test [1] is 11.5%; in test [2], 4.71%; in test [3], 1.65%; in test [4] it was 5.51%; in [5], 5.37%; in test [6], -1.08%. The inhibition in test [7] was 8.62%; in test [8] it was -0.64%; in test [9], -2.57%; in test [10], -7.24%; in test [11], 1.24%; in [12], 2.72%. Also, the inhibition is 4.04% in [13]; 3.35% in [14]; 9.26% in test [15]; 1.68% in [16]; 7.03% in test [17]; -0.01% in test [18]. The results for the inhibition in [19] and in test [20] were -0.8% and 3.75%, respectively.
`COc1cc(Nc2ncc(-c3ccccc3)o2)cc(OC)c1OC`: the inhibition in test [1] is 16.2%; in [2] it was -0.55%; in test [3], 3.47%; in test [4], 2.53%; in [5] it was 15.8%; in test [6], 19.7%. The inhibition in test [7] is 72.4%; in test [8], -1.26%; in test [9], 3.83%; in test [10] it was -0.67%; in [11], -1.68%; in [12], -2.02%. Besides, the inhibition in test [13] was found to be 4.55%; in test [14], 0.66%; in test [15] it was 5.14%; in test [16], 4.15%; in [17], 28.4%; in test [18], 0%. Also, the inhibition in [19] turned out to be 0.48%; in test [20], 3.35%.

One may read the inhibition as the drop in the measured response relative to a control, in per cent.
